Hit rate of the full screen: of about 47,000 compounds, about 1,400 (3%) were called active. The list comes from a sample in which actives are over-represented; it also holds similar structures and randomly drawn compounds. A number with no mark means an inactive call. Rule as the data show it: active = inhibition above about 30%; inactive = the rest.
Biological target: Ubiquitin carboxyl-terminal hydrolase 28 (Homo sapiens) (UniProt Q96RU2)
Experiment: inhibitors of human USP28 deubiquitinase (AID 1645857)
Conditions: purified USP28, Ub-rhodamine cleavage fluorescence, 30 min; at 25 µM; stronger effect = higher value

Chain of Ubiquitin carboxyl-terminal hydrolase 28 (Homo sapiens) (Q96RU2 whole entry, looked up): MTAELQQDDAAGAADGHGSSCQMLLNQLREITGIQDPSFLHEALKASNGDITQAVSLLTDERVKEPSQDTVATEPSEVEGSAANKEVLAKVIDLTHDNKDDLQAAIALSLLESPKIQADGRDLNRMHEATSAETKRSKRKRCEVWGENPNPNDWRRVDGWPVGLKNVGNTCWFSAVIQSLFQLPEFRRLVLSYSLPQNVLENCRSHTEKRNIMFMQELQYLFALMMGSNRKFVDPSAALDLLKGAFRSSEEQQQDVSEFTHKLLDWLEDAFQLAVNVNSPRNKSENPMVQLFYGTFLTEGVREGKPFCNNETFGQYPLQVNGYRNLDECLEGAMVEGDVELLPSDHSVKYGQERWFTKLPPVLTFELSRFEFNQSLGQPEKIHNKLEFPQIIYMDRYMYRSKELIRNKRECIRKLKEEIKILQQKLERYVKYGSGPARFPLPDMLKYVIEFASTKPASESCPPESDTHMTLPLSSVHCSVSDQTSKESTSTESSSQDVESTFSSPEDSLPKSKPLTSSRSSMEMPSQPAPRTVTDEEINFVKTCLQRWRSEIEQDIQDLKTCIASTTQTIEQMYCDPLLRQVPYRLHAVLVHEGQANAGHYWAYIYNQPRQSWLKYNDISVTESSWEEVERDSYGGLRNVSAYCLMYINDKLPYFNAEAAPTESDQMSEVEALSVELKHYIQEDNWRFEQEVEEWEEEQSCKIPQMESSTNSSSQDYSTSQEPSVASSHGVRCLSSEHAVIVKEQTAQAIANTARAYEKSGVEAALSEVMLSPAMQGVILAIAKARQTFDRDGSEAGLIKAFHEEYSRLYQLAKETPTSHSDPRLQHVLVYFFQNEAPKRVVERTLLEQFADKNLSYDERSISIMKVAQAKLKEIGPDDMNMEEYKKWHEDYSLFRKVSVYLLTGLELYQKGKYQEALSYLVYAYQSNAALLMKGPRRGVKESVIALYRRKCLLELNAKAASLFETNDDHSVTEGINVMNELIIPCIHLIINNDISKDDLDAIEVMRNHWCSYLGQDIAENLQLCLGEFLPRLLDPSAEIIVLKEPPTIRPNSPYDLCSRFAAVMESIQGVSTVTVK

Structure (SMILES) | inhibition
CCOc1ccc(NC(=S)Nc2ccc(Cc3ccncc3)cc2)cc1 | 36.8% (active)
COC(=O)c1cc2c(ccn2C)n1CC(=O)NC1CCCC1 | -250%
CCc1cc(=O)oc2cc(C)cc(OCC(=O)N3CCC4(O)CCCCC4C3)c12 (stereo unspecified) | -0.0724%
Cc1ccccc1NC(=O)c1ccc(-c2nc3cccnc3n(C3CCCC3)c2=O)cc1 | -11.7%
CC1CCc2c(sc3nc(CC#N)[nH]c(=O)c23)C1 (stereo unspecified) | -258%
CCOc1ccc2[nH]c3c(=O)n(Cc4cccnc4)cnc3c2c1 | 13.7%
CN(C)c1cccc(NC(=O)N2CC[C@@H]3[C@H]2C(=O)N(C)[C@@H](Cc2ccccc2)C(=O)N3C)c1 | -0.0135%
NC(=O)c1c(NC(=O)/C=C/C(=O)O)sc2c1CCCCCC2 | -7.88%
Fc1ccc(CN=C2C(c3ccc4c(c3)OCCO4)=Nc3ncnn32)cc1 | 9.04%
CCOc1ccccc1C1c2[nH]c3ccccc3c2C[C@H]2C(=O)N(CCCc3ccccc3)CC(=O)N12 (stereo partly specified) | -32.1%
CC(C)NC(=O)c1nc(Cn2c(C(F)F)nc3ccccc32)no1 | 5.94%
O=C(NCc1ccccc1)c1noc2c1CCc1sccc1-2 | 0.0745%
COc1ccccc1NC(=O)CCC(=O)N1CCSc2ccccc21 | -4.12%
CC1CCCCN1Cc1nc2c([nH]1)c(=O)n(C)c(=O)n2C (stereo unspecified) | -0.186%
CCc1ccc(-n2c(SC(CC)C(=O)NCCOC)nc3n[nH]c(C)c3c2=N)cc1 (stereo unspecified) | -17.1%
CC(C)(C)C(=O)Nc1ccc(C(=O)Nc2ccc(O)cc2C(=O)O)cc1 | 13.9%
Cc1noc(CNC(=O)c2cc(-c3ccco3)on2)n1 | -29.2%
COC(=O)COc1cccc2c(=O)n(CC(=O)N3CCc4ccccc43)ccc12 | 36% (active)
CC1CCN(c2ccc(C(=O)NCc3ccc(F)cc3)cc2[N+](=O)[O-])CC1 | 0.654%

Structure (SMILES) | inhibition
O=C(COc1ccc2ccccc2c1)NCc1nnnn1-c1ccc(Cl)cc1 | 30.4% (active)
O=C(COC(=O)C1CCN(S(=O)(=O)c2c(Cl)cccc2Cl)CC1)Nc1ccc2c(c1)CCC2 | 15.4%
Cc1nn(-c2ccccc2)c(C)c1S(=O)(=O)N1CCN(c2ccccn2)CC1 | -7.5%
Cc1c(Cl)cccc1NC(=O)C[n+]1cc(-c2ccc(Cl)cc2)n2c1CCC2 | 10.7%
CC(=O)c1ccc(Cc2ncc(C(F)(F)F)cc2Cl)s1 | 61% (active)
Cc1cc(C)n(CC2CCCCN2CC(=O)NC2(C#N)CCCC2)n1 (stereo unspecified) | 0.626%
CCCCn1c(=O)c(CCC(=O)OCC(=O)Nc2ccc(C)c(Cl)c2)nc2ccccc21 | -33.9%
Cc1cccc(-c2nnc(-c3cccc(S(=O)(=O)N4CCCC4)c3)o2)c1 | 4.29%
Cc1ccc(NC(=O)NCc2nnnn2-c2ccccc2)cc1C | 5.32%
Cc1ccc(N2CCCS2(=O)=O)cc1NC(=O)Cc1ccc(Cl)cc1 | 33.1% (active)
Brc1ccc2[nH]c3c(NCCCN4CCOCC4)ncnc3c2c1 | -18.8%
O=C(CCc1nnc2n(Cc3ccc(Cl)cc3)c(=O)c3ccccc3n12)NCCN1CCOCC1 | -1.7%
O=C(CSc1nnc(-c2ccc3c(c2)OCO3)n1-c1ccccc1)OCC(=O)c1ccccc1 | 14.9%
O=C(/C=C/c1ccc(Cl)cc1)Nc1ccc2c(c1)OCCO2 | 35.4% (active)
CCCCCCCCCCC(C)C1CC(=O)NC(C(C)O)C(=O)NC(C)C(=O)NC(C)C(=O)NC(CCC(N)=O)C(=O)NC(Cc2ccc(O)cc2)C(=O)NC(C(C)CC)C(=O)O1 (stereo unspecified) | -4.03%
COc1ccc(OC)c(-n2c(CNC(=O)c3ccco3)nnc2SCC(=O)N2CCc3ccccc32)c1 | 0.00951%
Cc1nc2ccccc2c(=O)n1CC(=O)N1CCCc2ccccc21 | 6.83%
Cc1[nH]c(C(=O)N2CCCC(C(=O)NCc3cccnc3)C2)c(C)c1C (stereo unspecified) | -6.57%
Cc1noc(-c2cccn(Cc3cc(F)ccc3F)c2=O)n1 | 29%

Structure (SMILES) | inhibition
COc1cc(O)sc1C=Nc1ccc(Oc2ccccc2)cc1 | 40.7% (active)
CC(C)c1ccc(OCC(=O)NCc2nnnn2-c2ccc(Cl)cc2)cc1 | 20.1%
CN1CC(=O)N(C2CCCNC2)Cc2c(NC3CCc4ccccc43)ncnc21 (stereo unspecified) | 90.6% (active)
Cc1ccc(NC(=O)CSc2nnc(-c3cnccn3)n2Cc2ccco2)cc1C | -1.17%
COc1ccccc1NC(=O)N1CCN(Cc2nc3ccccc3o2)CC1 | -5.25%
O=C(c1cc2c(=O)n3ccccc3nc2n1Cc1ccccc1)N1CCN(c2ccccc2)CC1 | -0.309%
O=C(c1cccnc1)N1CCN(c2cc(-c3ccccc3)[nH]n2)CC1 | 4.54%
CC(C)CN1[C@H]2CCN(C(=O)c3cnccn3)CC[C@@H]2Oc2ccccc2S1(=O)=O | -3.97%
COc1ccccc1CC(NC(C)=O)C(=O)NC1CCN(C(=O)c2cccc(C)c2)CC1 (stereo unspecified) | -1.93%
O=C(c1ccccc1)N1CCC2(CC1)OCCCO2 | 4.41%
Cc1ccnc(Nc2nc(-c3ccccc3)c3cc(Cl)ccc3n2)n1 | 12.6%
Cc1cc(-c2ncc(C)[nH]2)nc(C2CCCCN2C(=O)c2ccccc2)n1 (stereo unspecified) | 5.54%
O=C1C(O)=C(c2ccc(O)c(O)c2)C(=O)C(O)=C1c1ccccc1 | 66.9% (active)
Cc1ccc(NC(=O)Cc2sc(Nc3ccc(C)cc3)nc2O)cc1 | 75.6% (active)
Cc1ccc(-c2ncc(C(=O)Nc3ccccc3C)c(-c3ccncc3)n2)cc1 | -83.7%
CCCN(CCC)CCNS(=O)(=O)c1ccc2c(c1)NC(=O)CCS2 | -7.06%
Cc1cccc(S(=O)(=O)NCCc2cn(C)c3ncccc23)c1 | -5.33%
COCCN1C[C@@]23CN(C(=O)NCc4ccccc4)C[C@@H](C[C@@H]2S1(=O)=O)O3 | 5.8%

Source: PubChem BioAssay AID1645857 (Buhrlage Lab, Dana-Farber Cancer Institute and Novartis …, 2021)
